Binding signal data for three sequences are collected here from article PMC5913336, “True equilibrium measurement of transcription factor-DNA binding affinities using automated polarization microscopy”.

In this assay the target is T1, Pan (Drosophila melanogaster, UniProt P91943 258-356).
T1 sequence: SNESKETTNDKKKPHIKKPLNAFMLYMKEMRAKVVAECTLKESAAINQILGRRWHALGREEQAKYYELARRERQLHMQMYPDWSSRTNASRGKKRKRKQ
As to the kind of experiment: FP; 33 mM phosphate pH 7.0, 90 mM NaCl, 0.01% Tween 20, 0.1 mM DTT, 0.5% agarose; room temperature. Conditions: tags: N-GST (pGEX-6P-1, kept); dsDNA, one strand shown.
For ATTCTTTGATAAA, the binding signal was 1.9 Kd / Kd of best base at the position.

With AGTCTTTGACAAA, the binding signal was 4.34 Kd / Kd of best base at the position.

As to CGTCTTTGATAAA, the binding signal was 2.92 Kd / Kd of best base at the position.
